Experimental findings from PubChem BioAssay AID602477 (National Center for Advancing Translational Sciences (NCATS), 2012) are described below.

Records with an inconclusive call do not appear. Calls of active or inactive are those of the source. Calls come from the whole dose curve; as a rule, active = well fitted activation curve with a large enough effect; inconclusive = small, poorly fitted or top-dose-only effect; inactive = no such curve, though single readings can be large or run the other way.

This assay can be described thus: FLuc inhibitory activity for the follow-up compounds in a cell-based assay to assess the activity of miR-21. The settings on record: HeLa miR-21-FLuc reporter, luciferase luminescence, 48 h; series mostly up to 38.3 µM. An excerpt:
NCGC Assay Overview: Firefly (Photinus pyralis) luciferase is one of the most commonly used transcriptional reporters. It is considered one of the more dynamically responsive reporters - that is, responsive to changes in reporter transcription - as it requires no post-translational modifications and is enzymatically active directly after protein synthesis (Wood, 1998). With no endogenous expression in mammalian cells and without the requirement of external excitation, it offers very little background signal, thus generally providing excellent signal to background for most assays. Previous profiling work to determine the prevalence of compounds that affect FLuc enzymatic activity (PubChem AID 411) identified that ~3% of the MLSMR library (then at ~72K) inhibited FLuc (Auld et al., 2008). […] Of the compounds identified in this profile that inhibited FLuc, 151 compounds were selected for further analysis, in an effort to better understand their mode of inhibiting FLuc. The assay described here was to determine the activity of the compounds in a cell-based firefly luciferase reporter gene assay originally designed to identify antagonists of miR-21. Compounds that inhibit miR-21 or compounds that stabilize FLuc intracellularly are identified as active compounds in the assay.
NCGC Assay Protocol Summary: Reagents: In-house detection reagent: 300mM Tris-HCl, 300mM Trizma base, 300mM MgCl, 1% Triton-X100, 5mM DTT, 500uM Coenzyme A trilithium salt (Sigma #C3019),450uM ATP (Sigma #A7699), 1mM D-luciferin sodium salt monohydrate (Biosynth #L8240) HeLa cells stably expressing firefly luciferase (FLuc) under the control of a CMV promoter (upstream) and a miR-21 binding sequence directly downstream of the gene. These cells endogenously express miR-21. Control compounds used were two known firefly luciferase inhibitors (3-(5-(3-chlorophenyl)-1,2,4-oxadiazol-3-yl)benzoic acid and 5-(2-fluorophenyl)-3-phenyl-1,2,4-oxadiazole), and DMSO. Assay Summary: 6uL of HeLa miR-21-FLuc cells in assay buffer (DMEM, Invitrogen #21063-029; 10% FBS, HyClone #SH30071.03) were dispensed at 2000cells/well (3.3 x 10^5 cells/mL) into Greiner solid-white TC-treated 1536-well plates using a Multidrop Combi (Thermo Fisher Scientific). Plates were incubated for one hour at 37 degree Celsius, 95% humidity, 5% CO2. These assay plates were then treated with 23nL of compound or DMSO using a Kalypsys pin tool, which allows for delivery of a 12-point titration of each compound to the assay plate, with a final compound concentration ranging from approximately ~38uM to 0.2nM. Assay plates were then incubated for 48 hours. After incubation, plates were allowed to come to RT for one hour prior to delivery of 3uL of 3X luciferase detection reagent. After a 15 minute incubation to allow for cell lysis, luciferase activity was measured using a ViewLux CCD imager (PerkinElmer), with an average exposure time of 2-12 seconds.
In the case of `CN(C)S(=O)(=O)c1ccc(C(=O)Nc2cccc(C(=O)O)c2)cc1`, the Potency result is “inactive”.
Under `CC(C)c1ccc(C(=O)Nc2ccc(-c3nc4ccccc4s3)c(Cl)c2)cc1` stands 7980 nM (active); under `CN=c1scc(-c2ccccc2F)n1/N=C/c1ccc[nH]1`, “inactive”; under `Cc1ccc2nc(-c3ccc(NC(=O)CN4CCN(C(=O)c5ccco5)CC4)cc3)sc2c1`, 4490 nM (active).
In the case of `O=C(Nc1ccccc1C(=O)O)c1cc(S(=O)(=O)Nc2cccc(F)c2)ccc1Cl` it was “inactive”; in that of `O=C(Nc1ccccc1C(=O)O)c1ccccc1`, 25200 nM (active).
In the case of `COc1ccc(Br)cc1C(=O)Nc1ccc(C(=O)O)cc1` it was 7980 nM (active); in that of `O=C(Nc1ccccc1-c1nc2ccccc2s1)c1ccc(Br)o1`, 22500 nM (active); in that of `Cc1ccc(C(=O)Nc2cccc(C(=O)O)c2)cc1`, 126 nM (active).
With `COc1ccc2nc(NC(=O)Cc3cccs3)sc2c1`, the Potency was 2830 nM (active).
In the case of `Cc1ccc(C(=O)O/N=C(\N)c2ccccn2)c(Cl)c1` it was 31.8 nM (active); in that of `Cc1ccc2nc(-c3ccc(N)cc3)sc2c1`, 35.6 nM (active).
In the case of `CC(C)Oc1ccc(C(=O)Nc2ccc(-c3nc4ccccc4s3)cc2)cc1` it was 1130 nM (active).
Under `O=C(Nc1ccccc1C(=O)O)c1cccc(S(=O)(=O)Nc2ccc(Br)cc2)c1` stands “inactive”; under `O=C(Nc1ccccc1C(=O)O)c1cccc(NC(=O)c2ccc(Br)o2)c1`, “inactive”.
As to `CC(=O)Oc1ccc(C(=O)Nc2ccccc2C(=O)Nc2cccc(C(=O)O)c2)cc1`, the Potency entry is “inactive”.
In the case of `Cc1ccc(C(=O)Nc2ccccc2C(=O)O)cc1S(=O)(=O)N1CCCCCC1` it was 2830 nM (active); in that of `CCOc1ccc(C(=O)Nc2cccc(C(=O)O)c2)cc1Cl`, 356 nM (active); in that of `Cc1ccc(C(=O)Nc2cccc(C(=O)O)c2)cc1S(=O)(=O)N1CCOCC1`, 12600 nM (active).
Under `O=C(Cc1ccccc1)Nc1ccc(C(=O)Nc2ccccc2C(=O)O)cc1` stands “inactive”; under `O=C(Nc1ccccc1C(=O)O)c1ccc(NC(=O)C2CCCO2)cc1` (stereo not drawn), “inactive”; under `O=C(Nc1ccccc1C(=O)O)c1ccc(NC(=O)C2CCCCC2)cc1`, “inactive”.
Under `O=C(Nc1ccccc1C(=O)O)c1cccc(C(=O)Nc2ccccc2C(=O)O)c1` stands “inactive”.
As to `Cc1c(NS(C)(=O)=O)cccc1-c1nc2ccccc2s1`, the Potency is 4000 nM (active).
`O=C(Cc1ccccc1)Nc1ccccc1C(=O)Nc1ccc(C(=O)O)cc1`: the Potency result was “inactive”.
Take `Nc1ccc2nc(-c3ccccc3)sc2c1`: the Potency is 63.4 nM (active).
Under `Cc1ccc(C(=O)Nc2ccc(C(=O)O)cc2)cc1S(=O)(=O)Nc1ccccc1` stands “inactive”.
With `O=C(Nc1c(Cl)cc(Cl)cc1-c1nc2ccccc2s1)c1ccc(Br)o1`, the Potency is 12600 nM (active).
Under `COc1ccc2nc(NC(=O)c3ccc4ncsc4c3)sc2c1` stands 2830 nM (active); under `Nc1ccc(-c2nc3ccc(C(=O)O)cc3s2)cc1`, 14.2 nM (active); under `CCOc1c(Cl)cc(C(=O)Nc2ccccc2C(=O)O)cc1Cl`, 5040 nM (active).
For the compound `C/C(=N\NC(=O)c1ccccc1NC(=O)c1ccc(Cl)cc1)c1ccncc1`, the Potency is 44.9 nM (active).
In the case of `Nc1ccc2nc(-c3ccc(O)cc3)sc2c1` it was 400 nM (active); in that of `Cc1ccc(C(=O)Nc2ccc(C(=O)O)cc2)cc1S(=O)(=O)NCc1ccccc1`, “inactive”; in that of `COc1ccc2nc(NC(=O)c3nc(S(=O)(=O)Cc4ccc(C)cc4)ncc3Cl)sc2c1`, 2520 nM (active).
In the case of `Cc1cccc(C(=O)Nc2ccc(-c3nc4ccccc4s3)cc2Cl)c1` it was 12600 nM (active); in that of `COc1ccc(C(=O)Nc2nc3ccc(OC)cc3s2)cc1`, 2830 nM (active).
In the case of `COc1cc(OC)cc(C(=O)Nc2ccc(-c3nc4ccccc4s3)c(C)c2)c1` it was 11300 nM (active).
